From PubChem BioAssay
Activity calls are given as the source filed them.

Experiments:
[1] = small molecules captured by biotinylated probe aFSTL3 – biochemical, small-molecule microarray, fluorescence 635/667, stem cell growth factor project, primary screen (AID 1064); conditions: higher = more signal;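 note: measures binding of the biotinylated anti-FSTL3 antibody to printed compounds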
[2] = binders from COS7 lysate, DM2A8 probe, primary screen, torsin A project, cell lysate, small-molecule microarray, fluorescence 635/667 (AID 1065); conditions: higher = more signal, COS7 lysate expressing mutant human TOR1A
[3] = small molecules captured by biotinylated probe aFGF2 – biochemical, small-molecule microarray, fluorescence 635/667, stem cell growth factor project, primary screen (AID 1067); conditions: higher = more signal;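 note: measures binding of biotinylated aFGF2 protein to printed compounds on slides; z-score merges feature fluorescence and signal-to-noise across triplicate slides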
[4] = small molecules captured by biotinylated probe aFGF10 – biochemical, small-molecule microarray, fluorescence 635/667, stem cell growth factor project, primary screen (AID 1071); conditions: higher = more signal;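 note: score merges 667 nm spot intensity and signal to noise from triplicate slides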
[5] = molecular target: Neurogenic locus notch homolog protein 2 (Homo sapiens) (UniProt Q04721); assay: small molecules binding Notch2 protein – biochemical, small-molecule microarray, 635 nm fluorescence, stem cell growth factors, primary screen (AID 1073); conditions: higher = more signal
[6] = molecular target: Pro-neuregulin-1, membrane-bound isoform (Homo sapiens) (UniProt Q02297); assay: small molecules binding neuregulin-1 protein – biochemical, small-molecule microarray, fluorescence 635/667, psychiatric disease protein project, primary screen (AID 1075); conditions: NRG1 binding, 635 nm fluorescence, higher = more signal;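 note: score combines 667 nm spot fluorescence with signal to noise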
[7] = tested on: Neuregulin-1 EGF-like domain; assay: small molecules binding NRG1 EGF domain – biochemical, small-molecule microarray, 635 nm fluorescence, primary screen (AID 1081); conditions: higher = more signal;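 note: binding of the protein to compounds printed on small-molecule microarray slides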
[8] = FRG1 expression reporter modulators in myotubes – cell-based, C2C12 myotubes, firefly/Renilla luciferase, luminescence, FRG1 inhibition for FSHD, primary screen (AID 1084); conditions: FRG1 promoter luciferase, higher = more signal, called active from +8 up or from −8 down
[9] = small molecules captured by biotinylated probe aFST – biochemical, small-molecule microarray, fluorescence 635/667, stem cell growth factor project, primary screen (AID 1086); conditions: higher = more signal;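 note: score merges 667 nm fluorescence with signal-to-noise of each printed compound spot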
[10] = binders of probe aHhip on microarray, primary screen, stem cell growth factor project, biochemical, small-molecule microarray, fluorescence 635/667 (AID 1087); conditions: higher = more signal;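 note: score merges spot fluorescence at 667nm with spot signal to noise ratio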
[11] = tested on: PRMT1 (protein arginine N-methyltransferase 1); assay: small molecules binding arginine methyltransferase PRMT1 – biochemical, small-molecule microarray, 635 nm fluorescence, primary screen (AID 1088); conditions: higher = more signal;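 note: binding of Prmt1 protein to compounds spotted on small-molecule microarray slides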
[12] = growth effects on S. cerevisiae YJM789 – YJM789 clinical isolate, OD600, 24 h, basal, primary screen (AID 1089); conditions: higher = more signal, called active from +8 up or from −8 down;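 note: growth of clinical yeast isolate S. cerevisiae YJM 789 seeded 1000 cells per well; test concentration not given here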
[13] = S. pombe growth modifiers, basal conditions – strain 972, OD600, 24 h, no modulator, primary screen (AID 1090);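 note: basal condition with compound alone and no growth modifier present; test concentration not given here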; conditions: S. pombe 972 growth, higher = more signal, called active from +8 up or from −8 down
[14] = budding yeast growth modifiers under rapamycin – strain BY4716, OD600, 96 h, primary screen (AID 1091); note: test concentration not given here; conditions: S. cerevisiae BY4716 + rapamycin, higher = more signal, called active from +8 up or from −8 down
[15] = molecular target: Torsin-1A-interacting protein 2 (Homo sapiens) (UniProt Q8NFQ8); assay: small molecules binding lysate-expressed LULL1 – cell lysate, human LULL1 lysate, 635/667 nm fluorescence, primary screen (AID 1092); conditions: small-molecule microarray, hLULL1 lysate binding, 635 nm fluorescence; higher = more signal;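 note: probe is lysate of COS7 cells overexpressing human LULL1; score merges per-feature 667 nm fluorescence with signal-to-noise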
[16] = optical density change of DRC41 E. coli – strain DRC41, OD650, 24 h, E. coli filamentation project, primary screen (AID 1093);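 note: MC1000 strain lacking acrAB efflux and sulA so SOS filamentation is blocked; test concentration not given here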; conditions: E. coli DRC41 growth, higher = more signal, called active from +8 up or from −8 down
[17] = probe aLefty2 binding to arrayed compounds – biochemical, biotinylated probe, 635/667 nm fluorescence, primary screen (AID 1094); conditions: small-molecule microarray, higher = more signal;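 note: score merges spot fluorescence near 667 nm with spot signal-to-noise ratio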
[18] = tested on: Noggin (protein binding on small-molecule microarray); assay: small molecules binding Noggin protein – biochemical, 635/667 nm fluorescence, primary screen (AID 1095); conditions: 635 nm fluorescence, higher = more signal;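 note: score merges 667 nm feature fluorescence with signal to noise over triplicate slides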
[19] = molecular target: Neurogenic locus notch homolog protein 3 (Homo sapiens) (UniProt Q9UM47); assay: small molecules binding NOTCH3 protein – biochemical, 635/667 nm fluorescence, primary screen (AID 1096); conditions: small-molecule microarray, 635 nm fluorescence, higher = more signal
[20] = probe aEGFR binding to arrayed compounds – biochemical, biotinylated probe, 635/667 nm fluorescence, primary screen (AID 1097); conditions: small-molecule microarray, higher = more signal;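 note: probe is a biotinylated anti-EGFR antibody binding compounds printed on slides; score combines fluorescence near 667 nm and signal to noise of each spot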

Pro-neuregulin-1, membrane-bound isoform (Homo sapiens), sequence (Q02297 whole entry, looked up, the tested form may be a part, canonical isoform): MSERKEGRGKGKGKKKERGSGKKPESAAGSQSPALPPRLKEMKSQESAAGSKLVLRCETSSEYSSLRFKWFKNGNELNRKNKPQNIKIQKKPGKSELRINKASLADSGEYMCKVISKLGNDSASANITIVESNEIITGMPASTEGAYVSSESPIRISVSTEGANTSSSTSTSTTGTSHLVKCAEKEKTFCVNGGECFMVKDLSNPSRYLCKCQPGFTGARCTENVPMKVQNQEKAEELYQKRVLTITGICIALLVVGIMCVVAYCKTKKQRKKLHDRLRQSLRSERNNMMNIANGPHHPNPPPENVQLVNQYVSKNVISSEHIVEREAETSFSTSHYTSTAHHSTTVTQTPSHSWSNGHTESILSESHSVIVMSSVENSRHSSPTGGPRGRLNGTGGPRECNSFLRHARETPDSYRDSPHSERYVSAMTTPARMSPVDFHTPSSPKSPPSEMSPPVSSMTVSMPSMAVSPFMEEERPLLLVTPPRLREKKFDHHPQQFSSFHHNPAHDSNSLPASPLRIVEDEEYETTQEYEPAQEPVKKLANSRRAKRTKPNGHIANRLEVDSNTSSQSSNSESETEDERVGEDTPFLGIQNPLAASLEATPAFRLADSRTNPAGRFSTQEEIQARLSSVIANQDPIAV
Neurogenic locus notch homolog protein 3 (Homo sapiens), sequence (Q9UM47 whole entry, looked up): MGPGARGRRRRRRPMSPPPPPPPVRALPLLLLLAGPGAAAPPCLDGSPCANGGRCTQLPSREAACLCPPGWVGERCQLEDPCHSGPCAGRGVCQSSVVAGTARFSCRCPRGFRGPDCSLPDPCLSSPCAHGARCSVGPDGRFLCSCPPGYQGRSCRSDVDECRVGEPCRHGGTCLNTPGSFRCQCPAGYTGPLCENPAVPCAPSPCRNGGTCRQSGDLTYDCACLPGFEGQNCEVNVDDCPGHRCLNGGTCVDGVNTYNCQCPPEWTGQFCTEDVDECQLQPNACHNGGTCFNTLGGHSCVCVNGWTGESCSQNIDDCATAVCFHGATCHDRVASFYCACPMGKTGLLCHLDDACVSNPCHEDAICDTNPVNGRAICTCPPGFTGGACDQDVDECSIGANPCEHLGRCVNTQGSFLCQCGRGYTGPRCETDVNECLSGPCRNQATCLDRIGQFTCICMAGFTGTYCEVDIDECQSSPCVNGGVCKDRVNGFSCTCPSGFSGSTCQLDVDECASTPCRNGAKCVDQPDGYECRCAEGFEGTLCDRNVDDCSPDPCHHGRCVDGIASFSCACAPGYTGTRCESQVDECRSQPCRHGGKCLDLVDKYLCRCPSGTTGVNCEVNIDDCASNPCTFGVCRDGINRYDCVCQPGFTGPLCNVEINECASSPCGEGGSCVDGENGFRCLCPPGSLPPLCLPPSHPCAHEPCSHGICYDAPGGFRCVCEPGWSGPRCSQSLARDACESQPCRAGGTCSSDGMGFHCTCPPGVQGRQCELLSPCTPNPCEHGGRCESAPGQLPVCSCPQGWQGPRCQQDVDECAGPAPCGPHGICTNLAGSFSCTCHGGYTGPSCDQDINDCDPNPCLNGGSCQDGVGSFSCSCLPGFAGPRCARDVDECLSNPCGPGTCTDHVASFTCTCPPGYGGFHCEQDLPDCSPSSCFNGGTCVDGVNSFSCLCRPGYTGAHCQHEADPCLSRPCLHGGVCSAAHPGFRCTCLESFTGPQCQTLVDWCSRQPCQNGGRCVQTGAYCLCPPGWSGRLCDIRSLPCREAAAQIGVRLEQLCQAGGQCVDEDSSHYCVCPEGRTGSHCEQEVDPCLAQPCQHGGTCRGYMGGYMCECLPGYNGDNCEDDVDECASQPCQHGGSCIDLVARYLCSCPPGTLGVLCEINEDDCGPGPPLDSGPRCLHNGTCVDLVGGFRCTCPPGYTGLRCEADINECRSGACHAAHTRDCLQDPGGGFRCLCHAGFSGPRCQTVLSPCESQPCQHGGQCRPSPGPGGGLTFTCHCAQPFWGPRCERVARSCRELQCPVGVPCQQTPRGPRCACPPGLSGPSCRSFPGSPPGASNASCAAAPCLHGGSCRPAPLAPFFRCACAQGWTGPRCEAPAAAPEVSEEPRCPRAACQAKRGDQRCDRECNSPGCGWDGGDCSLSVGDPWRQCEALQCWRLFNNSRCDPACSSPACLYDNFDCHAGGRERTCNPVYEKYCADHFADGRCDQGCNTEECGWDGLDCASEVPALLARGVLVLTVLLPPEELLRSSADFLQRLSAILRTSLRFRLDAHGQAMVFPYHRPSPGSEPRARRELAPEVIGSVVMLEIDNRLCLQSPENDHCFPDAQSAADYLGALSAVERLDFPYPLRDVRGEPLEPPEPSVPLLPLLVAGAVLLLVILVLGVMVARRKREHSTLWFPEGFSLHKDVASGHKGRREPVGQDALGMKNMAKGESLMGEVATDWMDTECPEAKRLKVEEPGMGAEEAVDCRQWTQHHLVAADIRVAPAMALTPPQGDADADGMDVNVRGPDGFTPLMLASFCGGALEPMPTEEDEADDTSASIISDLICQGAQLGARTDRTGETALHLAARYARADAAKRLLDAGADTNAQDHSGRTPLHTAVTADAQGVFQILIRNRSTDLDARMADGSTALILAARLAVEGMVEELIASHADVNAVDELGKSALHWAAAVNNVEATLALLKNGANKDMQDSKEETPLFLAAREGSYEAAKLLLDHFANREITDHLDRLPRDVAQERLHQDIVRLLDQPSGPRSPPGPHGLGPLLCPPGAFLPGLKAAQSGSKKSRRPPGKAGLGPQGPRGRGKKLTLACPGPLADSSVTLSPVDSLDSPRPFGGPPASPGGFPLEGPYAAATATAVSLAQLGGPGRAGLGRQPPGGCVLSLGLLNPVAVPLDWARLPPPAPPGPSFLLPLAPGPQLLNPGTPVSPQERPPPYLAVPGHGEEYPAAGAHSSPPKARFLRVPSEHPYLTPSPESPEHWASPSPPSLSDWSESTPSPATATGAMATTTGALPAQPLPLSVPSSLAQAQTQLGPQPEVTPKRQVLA
Torsin-1A-interacting protein 2 (Homo sapiens), sequence (Q8NFQ8 whole entry, looked up): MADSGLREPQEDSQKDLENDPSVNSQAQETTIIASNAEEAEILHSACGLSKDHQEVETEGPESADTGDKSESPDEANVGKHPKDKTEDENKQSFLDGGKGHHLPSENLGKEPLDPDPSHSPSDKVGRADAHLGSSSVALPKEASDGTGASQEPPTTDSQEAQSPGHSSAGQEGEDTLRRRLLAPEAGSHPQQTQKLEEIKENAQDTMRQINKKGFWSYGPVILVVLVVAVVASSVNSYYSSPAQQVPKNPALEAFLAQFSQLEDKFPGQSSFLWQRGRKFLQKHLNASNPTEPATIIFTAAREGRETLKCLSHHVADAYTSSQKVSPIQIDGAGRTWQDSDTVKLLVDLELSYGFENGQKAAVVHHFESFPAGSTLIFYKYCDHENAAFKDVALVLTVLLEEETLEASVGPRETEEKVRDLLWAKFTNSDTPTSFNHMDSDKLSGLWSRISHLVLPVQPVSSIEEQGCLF

Row | SMILES | composite z-score [1] | composite z-score [2] | composite z-score [3] | composite z-score [4] | composite z-score [5] | composite z-score [6] | composite z-score [7] | z-score [8] | composite z-score [9] | composite z-score [10] | composite z-score [11] | z-score [12] | z-score [13] | z-score [14] | composite z-score [15] | z-score [16] | composite z-score [17] | composite z-score [18] | composite z-score [19] | composite z-score [20]
1 | CN(C)CCCNC(=O)[C@@H]1c2ccccc2C(=O)N(Cc2ccccc2Cl)[C@H]1c1ccc(CO)cc1 | -0.126 | 0.542 | -0.19 | 0.069 | -0.243 | 0.261 | -0.0724 | -1.96 (inactive) | -0.177 | -0.19 | 0.226 | -0.34 (inactive) | -1.32 (inactive) | -1.04 (inactive) | 2.25 | 0.596 (inactive) | -0.295 | -0.611 | -0.247 | 0.0733
2 | Cc1ccc(S[C@]2(C(=O)O)CC(=O)N(Cc3ccccc3Cl)[C@@H]2c2ccc(CO)cc2I)cc1 | 0.655 | 0.39 | 0.234 | 0.107 | -0.442 | -0.0683 | 1.09 | 0.11 (inactive) | 0.415 | -0.624 | 0.765 | -0.923 (inactive) | -1.71 (inactive) | 1.21 (inactive) | 0.198 | -0.852 (inactive) | -0.131 | -0.678 | -0.162 | 0.519
3 | COCCOC(=O)N1C(=O)[C@@]2(c3cc(C#CC4=CCCCC4)ccc31)[C@H](c1ccccc1OCCO)N1[C@H](c3ccccc3)[C@H](c3ccccc3)OC(=O)[C@H]1[C@@H]2C(=O)N1CCCCCCC1 | 0.493 | 0.107 | 0.0829 | 0.61 | 1.1 | 0.382 | 1.29 | -0.639 (inactive) | 0.497 | -0.972 | 1.57 | 1.31 (inactive) | 1.59 (inactive) | 3.07 (inactive) | 2.9 | 0.0735 (inactive) | -0.573 | 0.766 | 1.05 | 0.0961
4 | N#Cc1ccc(NN2C(C(O)c3ccc(F)cc3)C=CC3C(=O)N(c4ccccc4)C(=O)C32)cc1 (stereo not given) | -0.28 | -0.17 | 0.183 | -0.0175 | 0.47 | 1.4 | 1.07 | 0.0158 (inactive) | 0.87 | -0.353 | 1.24 | 0.537 (inactive) | 2.45 (inactive) | 2.57 (inactive) | 3.21 | -0.538 (inactive) | -0.0477 | -0.868 | 0.443 | -0.257
5 | C=CCOC(=O)[C@H]1[C@@H]2C(=O)O[C@@H](c3ccccc3)[C@@H](c3ccccc3)N2[C@@H](c2ccc(OCCOC(=O)[C@@H]3C[C@@H]4C(=O)N[C@@H](CCCCN(C)C)C(=O)N4[C@@H]3c3ccc(O)cc3)cc2)[C@]12C(=O)Nc1ccccc12 | -0.0613 | 0.639 | -0.113 | 0.389 | 0.69 | 0.965 | 1.26 | 0.585 (inactive) | 0.29 | 0.0623 | 1.55 | 0.693 (inactive) | -2.78 (inactive) | 0.436 (inactive) | 2.57 | -1.6 (inactive) | 0.253 | 1.7 | 1.05 | -0.0177
6 | CN1C(=O)C2C=CC(C(O)c3cccc4ccccc34)N(N3CCCCC3)C2C1=O (stereo not given) | 0.827 | 1.12 | -0.0122 | 0.691 | 1.48 | 1.67 | 1.19 | 1.09 (inactive) | 0.785 | 0.0873 | 1.55 | -0.0899 (inactive) | 1.13 (inactive) | 0.579 (inactive) | 2.86 | -1.09 (inactive) | 0.101 | 0.354 | 1.1 | 0.299
7 | COCCOC(=O)N1C(=O)[C@@]2(c3cc(C#CC4=CCCCC4)ccc31)[C@H](c1ccccc1OCCO)N1[C@H](c3ccccc3)[C@H](c3ccccc3)OC(=O)[C@H]1[C@@H]2C(=O)Nc1nc2ccccc2s1 | -0.19 | -0.0036 | -0.0398 | 0.359 | 1.23 | 0.953 | 1.08 | 1.41 (inactive) | 0.513 | 0.0373 | 1.29 | 0.478 (inactive) | 0.615 (inactive) | 1.29 (inactive) | 2.66 | -0.15 (inactive) | 0.0274 | 1.05 | 1.06 | -0.0728
8 | NC(N)=NCCCn1cc(CNC(=O)[C@@H](N)Cc2ccccc2)nn1 | 0.236 | 0.236 | 0.0263 | -0.0436 | -0.0857 | 1.28 | 1.49 | 1.28 (inactive) | 0.044 | 0.0053 | 0.605 | 0.567 (inactive) | -0.627 (inactive) | -0.933 (inactive) | 1.14 | -1.08 (inactive) | 0.0616 | 0.743 | 0.179 | 0.0221
9 | Cc1cc(C)c(C(O)C2C=CC3C(=O)NC(=O)C3N2Nc2ccc(Cl)cc2Cl)c(C)c1 (stereo not given) | 0.246 | -0.33 | 0.059 | 0.495 | 1.49 | 1.65 | 1.01 | 2.81 (inactive) | 1.64 | -0.0618 | 1.2 | -1.67 (inactive) | -3.28 (inactive) | 2.14 (inactive) | 3.42 | -2.14 (inactive) | 0.114 | 0.364 | 0.874 | -0.0581
10 | C=C(/C(=C/C[C@@H](OC(C)=O)c1cccc(OCCO)c1)c1cc(C(=O)OC)ccc1OC)C(C)C | -0.367 | 1.11 | -0.0799 | 0.451 | -0.114 | -0.202 | 0.938 | 0.608 (inactive) | 0.313 | 0.0373 | 1.07 | -0.373 (inactive) | 0.114 (inactive) | -0.87 (inactive) | 1.69 | 0.251 (inactive) | 0.0347 | 0.575 | 0.666 | -0.0987
